Screening data as filed in PubChem BioAssay.
PPARg SRC-3 ag: promotes SRC-3 coactivator recruitment by human PPARgamma. biochemical PPARgamma/SRC-3 coactivator recruitment assay. activation, % at 8 µM. hit rate 0.26% among 200,000. AID 731; in the data active = activation above about 23%
Target sequence (P37231 whole entry, looked up): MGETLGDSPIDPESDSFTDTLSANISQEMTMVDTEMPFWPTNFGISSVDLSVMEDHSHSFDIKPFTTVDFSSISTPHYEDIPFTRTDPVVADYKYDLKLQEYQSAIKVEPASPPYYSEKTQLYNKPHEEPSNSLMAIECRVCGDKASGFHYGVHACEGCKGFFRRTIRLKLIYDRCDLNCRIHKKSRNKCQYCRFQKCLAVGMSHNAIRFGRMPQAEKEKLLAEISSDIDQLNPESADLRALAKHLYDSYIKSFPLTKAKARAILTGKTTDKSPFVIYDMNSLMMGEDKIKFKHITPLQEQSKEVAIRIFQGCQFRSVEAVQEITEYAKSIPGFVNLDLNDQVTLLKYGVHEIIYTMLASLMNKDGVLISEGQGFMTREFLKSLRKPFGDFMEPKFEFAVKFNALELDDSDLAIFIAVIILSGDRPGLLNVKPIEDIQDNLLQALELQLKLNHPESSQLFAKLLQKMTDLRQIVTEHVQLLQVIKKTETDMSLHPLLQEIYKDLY
SRC3 TRFRET art: TR-FRET artefact, counter-screen to PPARgamma/SRC-3 agonist assay | PPARgamma/SRC-3 format; active compounds read high | hit rate 0.39% among 99,000 | TR-FRET ratio at 8 µM | AID 1048
PPARg SRC2 recr: PPARgamma-driven SRC-2 recruitment agonism. PPARgamma LBD-SRC-2 recruitment, biochemical. hit rate 0.34% among 200,000. P37231. AID 1032. activation, % at 8 µM; in the data active = activation above about 22%
SRC2 TRFRET art: TR-FRET artefact, counter-screen to PPARgamma/SRC-2 agonist assay | active compounds read high | TR-FRET ratio at 8 µM | hit rate 0.4% among 200,000 | AID 1049
PPARg SRC-1 ag: PPARgamma-driven SRC-1 recruitment agonism. P37231. PPARgamma-SRC-1 coactivator recruitment biochemical assay. activation, % at 8 µM. hit rate 0.41% among 200,000. AID 631; in the data active = activation above about 19%
SRC1 TRFRET art: TR-FRET artefact, counter-screen to PPARgamma/SRC-1 agonist assay | TR-FRET ratio at 8 µM | hit rate 0.34% among 99,000 | AID 1051 | TR-FRET detection artefact counter-screen, emission ratio; active compounds read high; in the data active = TR-FRET ratio above about 2300
Numbers stand for hits; . = inactive; / = no result shown. A selection: hits, their analogues and other compounds. The true share with any hit is near 0.9%. Cut-off read from the data, not from the text of the source, unless noted: active = TR-FRET ratio above about 2000; inactive = the rest.

SMILES | PPARg SRC-3 ag | SRC3 TRFRET art | PPARg SRC2 recr | SRC2 TRFRET art | PPARg SRC-1 ag | SRC1 TRFRET art
O=C(Nc1nc2c(cc3c4c(cccc42)CC3)s1)c1ccccc1Cl | . | 2115 | . | 1981 | . | .
CCOC(=O)c1c(-c2ccccc2)csc1NC(=O)c1cc(S(=O)(=O)N2CCOCC2)ccc1C | . | 2203 | . | . | . | .
Cc1cc(C)c(NC(=O)COC(=O)/C=C/c2cccs2)c(C)c1 | . | . | . | . | . | .
O=C(Nc1nc2c(ccc3ccccc32)s1)c1cc([N+](=O)[O-])ccc1N1CCOCC1 | . | . | . | . | . | .
CC(C)(C)c1ccccc1NC(=O)c1c(O)c2cccc3c2n(c1=O)CC3 | . | 2335 | . | . | . | .
COc1ccccc1C(=O)Nc1cccc(-c2cn3ccsc3n2)c1 | 28 | / | . | . | . | /
Cc1ccc(S(=O)(=O)NCC(=O)OCC(=O)c2cccs2)cc1 | . | / | . | . | . | /
COc1ccc(S(=O)(=O)Nc2c(F)cccc2F)cc1 | . | . | 22 | 2118 | . | .
COCc1c(C(=O)OC)nnn1-c1ccccc1 | . | / | . | . | 94.1 | /
O=c1c2oc3ccccc3c2ncn1Cc1cccc(Cl)c1 | . | . | . | . | . | .
COc1ccccc1NC(=O)C1=C(C)NC(SCC(=O)c2ccccc2)=C(C#N)C1c1ccco1 (stereo not drawn) | . | / | . | 2496 | . | /
O=C(CSc1nc(COc2ccccc2)nc2ccccc12)NC1CCCC1 | . | . | . | . | . | .
Oc1ccc(C2Nc3cccc4cccc(c34)N2)c(O)c1 | 31 | / | . | . | 30 | /
Cc1ccccc1-n1c(-c2ccco2)n[nH]c1=S | . | . | 27 | . | . | .
Cc1ccc(C2NC(=O)Cc3ccccc32)cc1 (stereo not drawn) | . | / | . | . | . | /
C=CCN1C=CC(=C/C=C(/C#N)C(=O)OCC)C=C1 | . | / | . | . | 26 | /
CCc1nc2ccccc2n1CC(O)COCC1CC=CCC1 (stereo not drawn) | . | . | . | . | . | .
O=c1[nH]n(-c2ccccc2)c(=O)c2ccccc12 | . | . | . | . | 20 | .
CCOC(=O)/C(C#N)=C\N(C)C | . | / | . | . | . | /
COc1cc(OC)cc(C(=O)NCC(=O)OCC(=O)c2ccc3c(c2)-c2ccccc2C3)c1 | . | 2602 | . | 2065 | . | .
CCOc1cc(CNc2ccc(N3CCN(C(C)=O)CC3)cc2)cc(Br)c1OC | . | . | 22.1 | . | . | .
CCOC12NC(=O)CC(=O)N1C(c1ccccc1)=CS2 (stereo not drawn) | . | 2220 | . | . | . | .
O=c1c2oc3ccccc3c2ncn1Cc1ccccc1F | . | / | . | . | . | /
O=C(CSc1ncnc2c1oc1ccccc12)Nc1ccccc1C(F)(F)F | . | . | . | . | . | .
O=C(CNC(=O)c1ccc(-c2ccccc2)cc1)OCc1c(Cl)cccc1Cl | . | . | . | . | . | .
SMILES | PPARg SRC-3 ag | SRC3 TRFRET art | PPARg SRC2 recr | SRC2 TRFRET art | PPARg SRC-1 ag | SRC1 TRFRET art
O=C(C1CCCN(S(=O)(=O)c2ccc(F)cc2)C1)N(Cc1cccs1)C1CC1 (stereo not drawn) | . | . | . | . | . | 2408
c1coc(-c2nnc3sc(Cc4cccs4)nn23)c1 | . | / | . | . | . | /
Oc1ccc(NCc2ccccc2OCc2ccccc2)cc1 | . | . | 29 | 2166 | . | .
O=c1c(/C=N/OCc2ccc(Cl)cc2Cl)c[nH]n1-c1cccc(Cl)n1 | . | . | . | 2085 | . | .
CCC1CCCCN1C(=O)CSc1nc(N)cc(N)n1 (stereo not drawn) | . | . | . | 1990 | . | .
CCOC(=O)c1nn(-c2ccc(Cl)cc2)c2nc(-c3ccc(C)cc3)c(C#N)c(=O)n12 | 52 | / | . | . | . | /
O=C(Nc1ccc2ccccc2c1)c1cn(-c2ccccc2)nc1-c1cccs1 | . | / | . | 2107 | . | /
O=C(OCC(=O)N1CCc2ccccc2C1)c1cccnc1Cl | . | . | . | . | . | .
O=C(CSc1nc2ccccc2c(=O)n1-c1ccc(F)cc1)Nc1ccc(Cl)c(S(=O)(=O)N2CCOCC2)c1 | . | 2299 | . | 2212 | . | .
c1csc(CNc2ccc3c(c2)OCCO3)c1 | . | . | . | . | . | .
C/C(=N\Nc1nc(N2CCCCC2)nc(N2CCOCC2)n1)c1ccccc1O | . | . | . | . | . | .
Cc1ccc(-n2c(SCC(=O)Nc3cccc(S(=O)(=O)NC4=NCCCCC4)c3)nc3ccccc3c2=O)cc1 | . | 2355 | . | 2048 | . | .
Cc1ccccc1N(CC(=O)Nc1ccc(S(=O)(=O)N2CCOCC2)cc1)S(C)(=O)=O | . | . | . | . | . | .
Cc1nnc(SC(C)C(=O)Nc2ccc(Cl)cn2)n1Cc1ccccc1 (stereo not drawn) | . | . | . | . | . | .
CCOC(=O)c1sc(-c2ccc(Br)cc2)cc1N | . | / | . | . | . | /
O=C(Nc1cccnc1)c1sc2cccc(F)c2c1Cl | . | . | . | . | . | .
COc1ccc2c(C)cc(SCC(=O)c3ccc4c(c3)OCO4)nc2c1 | . | / | . | 3035 | . | /
O=C(Oc1cccc(C(=S)N2CCOCC2)c1)c1cc([N+](=O)[O-])cc([N+](=O)[O-])c1 | . | . | . | . | . | .
O=c1c2ccccc2nnn1COc1cccc(Cl)c1 | . | . | . | . | . | .
CC(C)(C)NC(=O)CSc1nc(O)cc(=O)n1-c1ccccc1F | 29 | / | . | . | . | /
Cc1c2c(nc3ccccc13)OCC2 | . | . | . | . | . | .
CNC(=S)N1N=C(c2ccc(C)cc2)CC1c1ccc(N(C)C)cc1 (stereo not drawn) | . | 2431 | . | . | . | 2359
COC(=O)/C=C1\SC(N2CCOCC2)=C(c2ccc(OC)cc2)C1=O | . | . | . | . | . | .
Cc1onc(-c2c(F)cccc2Cl)c1C(=O)Nc1nnc(C2CC2)s1 | . | / | . | . | . | /
O=C(CSc1nc2cccnc2n1Cc1ccccc1)NCc1ccco1 | . | / | . | . | 34 | /
Nc1nc2ccc(N3CCOCC3)cc2s1 | . | / | . | . | 25 | /
COc1ccc(-c2cc(=O)c3c(OC)c(OC)c(OC)c(OC)c3o2)cc1OC | . | . | . | . | . | .
COc1cccc(C(C)N(C)Cc2nc(-c3ccoc3)oc2C)c1 (stereo not drawn) | . | . | . | . | . | .
O=[N+]([O-])c1ccccc1N/N=C1\CC2CC=CC12 (stereo not drawn) | . | . | . | . | . | .
